# From the supplement of paper PMC10105736
# ± gives the standard deviation of the averaged measurements.
# B1: grass (protein)
# chain: MMIASSLAVLYGIAIVSSMGVQSARADYADDCTTPDGDQGQCMPFSSCRTIEERLTEAQKAGQKVPADYASYLQKALCGEFNGVRHFCCPSANIQHNSKVMSLFKDENFDCGNFLSQRVSNGYEVKLSSRPWMALLRYQQFGESRFLCGGAMISERYILTAAHCVHGLQNDLYEIRLGEHRISTEEDCRQQGRKKKCAPPVVNVGIEKHLIHEKYDARHIMHDIALLKLNRSVPFQKHIKPICLPITDELKEKAEQISTYFVTGWGTTENGSSSDVLLQANVPLQPRSACSQAYRRAVPLSQLCVGGGDLQDSCKGDSGGPLQAPAQYLGEYAPKMVEFGIVSQGVVTCGQISLPGLYTNVGEYVQWITDTMASNGL
# B2: snf (protein)
# chain: MEMLPNQTIYINNLNEKIKKEELKKSLYAIFSQFGQILDIVALKTLKMRGQAFVIFKEIGSASNALRTMQGFPFYDKPMQIAYSKSDSDIVAKIKGTFKERPKKVKPPKPAPGTDEKKDKKKKPSSAENSNPNAQTEQPPNQILFLTNLPEETNEMMLSMLFNQFPGFKEVRLVPNRHDIAFVEFTTELQSNAAKEALQGFKITPTHAMKITFAKK
# B3: CtsF (protein)
# chain: MRLFAAATVALVLLLGQAAGEELAEERAGQAQGDAESTESSETTTDQAVSEPPITLVHVLNPGEREYLSPNLIGVQNIAMTFLPLSMNFVNIIDAFREITAGVRYEILLNALDTKAIQPAEADIVCRLVILEKPWLRTQWGDKHRELVTSNCTDPAVNSVAGDPAEKARLLNEKYVHRSRRSANDILGRHKPYDEEAAKAQLQKSLDKLTAGEGPHYKIVKVYSASRQVDSGILTRIDADLIDGSEEQHRCIVDIWTKVWVRKDEHEITFKCRNQPVVQARHTRSVEWAEKKTHKKHSHRFDKVDHLFYKFQVRFGRRYVSTAERQMRLRIFRQNLKTIEELNANEMGSAKYGITEFADMTSSEYKERTGLWQRDEAKATGGSAAVVPAYHGELPKEFDWRQKDAVTQVKNQGSCGSCWAFSVTGNIEGLYAVKTGELKEFSEQELLDCDTTDSACNGGLMDNAYKAIKDIGGLEYEAEYPYKAKKNQCHFNRTLSHVQVAGFVDLPKGNETAMQEWLLANGPISIGINANAMQFYRGGVSHPWKALCSKKNLDHGVLVVGYGVSDYPNFHKTLPYWIVKNSWGPRWGEQGYYRVYRGDNTCGVSEMATSAVLA
# B4: Tcs3 (protein)
# chain: MVCALGIEGSANKIGIGIIRDGKVLANVRRTYITPPGEGFLPKETAKHHREAILGLVESSLKEAQLKSSDLDVICYTKGPGMAPPLLVGAIVARTLSLLWNIPLLGVNHCIGHIEMGRLITGAQNPTVLYVSGGNTQVIAYSNKRYRIFGETIDIAVGNCLDRFARIIKLSNDPSPGYNIEQLAKSSNRYIKLPYVVKGMDVSFSGILSYIEDLAEPGKRQNKRKKPQEEEVNNYSQADLCYSLQETIFAMLVEITERAMAHCGSNEVLIVGGVGCNERLQEMMRIMCEERGGKLFATDERYCIDNGLMIAHAGAEMFRSGTRMPFEESYVTQRFRTDEVLVSWRDD
# B5: Unr (protein)
# chain: MNTQSKVYRTGEEIYDNLPCDSYFNMNAIRNLGIPTTFPTIGTFTLDSTTLGLQPQGQGPSPQQQQHQQQQQQQQQQHQQNMHHHQHQQQHMQQQQQQQQHQQQHQQQQHQQQQQHQQQQQQQQQHPTIGMFDANEVNDVIQNPPQIGVFQSNSVLTNGAGSGSSIFGSQSSNSSAAAADPSQTTRETGIIEKLLHSYGFIQCCERQARLFFHFSQFSGNIDHLKIGDPVEFEMTYDRRTGKPIASQVSKIAPEVVLSEERVTGTVTTELRTDSANNVLNSSETTGRISYENRGECFFLPYTKDDVEGNVNLRAGDKVSFQIATNQRGNLGACHIRLENPAQPVKYRGVVCSMKESFGFIERADVVKEIFFHFSEAEGNVELRPGDDVEFTIQTRSSASVPPQGREFACNITRLAPGSVIFEDVDSTVYKGQVLKSLDRNNPVRQNNDPLPGRIRYRALDYSEVEVPFGDKDQKGDFTLRHGDWVQFLLATDRRDQLQRATSIALLDETFKVSGEKREQGTIASLKEGFGFLRCVERQARLFFHFTEVLDTSREIDINDEVEFTVIQEPGLAYNNSRLQAIRIKHLPPNSVQFETLVASNIEGCVTREAPKSPIKSQDRVEGGVITYEHADVKKTIMYFLKDCEKPPRIGERVRFDIYMVKRNKECIAVNVQQVSLHQQQQQQQQQLHLNQSNAGANINQNDQLGGLSNGISSSSSNASLQNGYVMHGSPGGSTSSVGSNNPVHLDEFKMENNNHAGSDAGQVYRGFIAVMKENFGFIETLSHDEEVFFHFSNYMGNPNWLELGQEVEYTLARNGNTSVSGNCLPAENVRMLPKNSIPQPAVLETTHNGVVARPLRCINPDQQEYAGLIEILDELRTTVISQHEFGITSLVNKRDLLQKGDLVSFRIDESGRAACVNAVRQKKRATVDSIKGQFGFLNFEVEDGKKLFFHMSEVQGNTVALHPGDTVEFSVVTNQRNGKSSACNVLKINDRPDRLISRLKLNGDDTVPRLILIRAPKGPQGKGFSVLARHPRIPGNLVE
# B6: TfIIA-S-2 (protein)
# chain: MNYQHYRATTLGRTLQDTLDEMMERGDITKKIANLVLLRYDKSISTALKDHGTSNMSFTAERLETFRCCDNVWTLILKDAEFREDQHSLKVDVVKIVACLGTDNGNE
# Assays:
# Assay in all cases: MAPPIT interaction score (arbitrary units); higher = stronger binary interaction signal, active = hit call of the paper;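 active = MAPPIT score above the 99th percentile of random reference set scores in the same batch; inactive = at or below it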
# Syp = settings: MAPPIT configuration: N-N; pair source set: DPIM
# THG = settings: MAPPIT configuration: N-N; pair source set: screen_2
# Taf12 = settings: MAPPIT configuration: N-N; pair source set: Curagen_low_conf
# Tcs6 = settings: MAPPIT configuration: N-N; pair source set: screen_2
# Sxl = settings: MAPPIT configuration: N-N; pair source set: Lit-BM-16
# TfIIA-L = settings: MAPPIT configuration: N-N; pair source set: screen_2
# 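Note: HEK293T cells with Epo stimulation, STAT-responsive firefly luciferase reporter, fold induction versus unstimulated cells divided by the larger fold induction of two negative controls lacking either bait or prey.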
binder,measurement,setting,value
B1,MAPPIT interaction score,Syp,-0.0477 (inactive)
B2,MAPPIT interaction score,THG,0.333 (inactive)
B3,MAPPIT interaction score,Taf12,0.31 (inactive)
B4,MAPPIT interaction score,Tcs6,1.93 (inactive)
B5,MAPPIT interaction score,Sxl,1.51 (inactive)
B6,MAPPIT interaction score,TfIIA-L,3.17 ± 3.8
